Out of some 580,000 compounds screened, about 6,100 (1.1%) were called active. Entries that show only a call come without a potency. Not shown: some 15% with an inconclusive outcome. Calls come from the whole dose curve; as a rule, active = well fitted inhibition curve with a large enough effect; inconclusive = small, poorly fitted or top-dose-only effect, or another doubt; inactive = no such curve, though single readings can be large or run the other way. The full list was thinned out, with actives kept by preference.

Consider 106 compounds from PubChem BioAssay AID1671190 (National Center for Advancing Translational Sciences (NCATS), 2021).
Potency is the fitted concentration of half-maximal effect.

Sequence of Polyunsaturated fatty acid lipoxygenase ALOX12 (Homo sapiens) (P18054 whole entry, looked up): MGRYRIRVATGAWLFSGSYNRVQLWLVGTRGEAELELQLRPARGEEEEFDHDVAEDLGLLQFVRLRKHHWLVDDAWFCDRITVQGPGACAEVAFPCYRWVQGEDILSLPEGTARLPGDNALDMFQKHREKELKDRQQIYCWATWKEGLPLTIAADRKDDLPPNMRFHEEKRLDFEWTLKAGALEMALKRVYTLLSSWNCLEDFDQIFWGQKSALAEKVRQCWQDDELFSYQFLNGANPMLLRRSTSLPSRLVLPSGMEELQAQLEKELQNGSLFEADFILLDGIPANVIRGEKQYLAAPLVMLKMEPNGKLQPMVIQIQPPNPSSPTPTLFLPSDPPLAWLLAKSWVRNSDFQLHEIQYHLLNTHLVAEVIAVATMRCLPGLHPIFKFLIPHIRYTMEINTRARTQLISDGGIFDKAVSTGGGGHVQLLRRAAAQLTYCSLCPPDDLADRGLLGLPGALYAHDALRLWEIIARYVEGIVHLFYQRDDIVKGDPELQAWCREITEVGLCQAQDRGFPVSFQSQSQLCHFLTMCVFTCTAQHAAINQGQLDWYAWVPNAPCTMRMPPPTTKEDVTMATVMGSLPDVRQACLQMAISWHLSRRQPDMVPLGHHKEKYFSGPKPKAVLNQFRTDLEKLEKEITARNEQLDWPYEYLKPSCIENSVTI

The assay addresses Polyunsaturated fatty acid lipoxygenase ALOX12 (Homo sapiens) (UniProt P18054). As to the kind of experiment: Primary qHTS assay for inhibitors of human arachidonate 12S-lipoxygenase (ALOX12): Round 2. Conditions: purified 12hLO, xylenol orange hydroperoxide absorbance; series mostly up to 108 µM. In a few lines:
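Purified human 12hLO at 150 nM in 25 mM Hepes, 0.01% Triton X-100, pH 7.0, preincubated 15 min at room temperature with compound. Reaction started with 40 uM arachidonic acid, 30 min at room temperature. Hydroperoxide measured by Fe-xylenol orange, 573/405 nm absorbance ratio.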
For orientation: qHTS replaces the single test concentration by a dilution series.
Turning to `N#CC1(c2ccc(N)cc2)CCCC1`, the Potency entry was “inactive”. On to `Cc1cc(S(=O)(=O)N2CCCC2c2nnc3ccccn23)ccc1Br` (stereo unspecified), for which the Potency result is “inactive”. Take `CCOC(=O)c1cc(NCc2c(Cl)cccc2Cl)ccc1N1CCOCC1`: the Potency result was “inactive”. For the compound `CCOC(=O)C(NC(=O)CC(C)C)(Nc1sc2c(c1C(N)=O)CCCC2)C(F)(F)F` (stereo unspecified), the Potency entry is “inactive”. With `CN(c1ccccc1)c1cc(=O)c2ccnc(NC3CCOCC3)c2o1`, the Potency result is “inactive”.

Consider `COc1ccc(NC(=O)[C@@H]2C[C@@H](c3ccc(F)cc3)N(CCOc3ccccc3)C2)cn1`, for which the Potency is 31.6 µM (active). The result for `Cc1ccc(NC(=O)C2Cc3ccccc3O2)cc1S(N)(=O)=O` (stereo unspecified) reads “inactive”; that for `COC(=O)COc1ccc2c(=O)c(Oc3ccccc3Br)coc2c1`, “inactive”.

`Cn1c(=O)[nH]c(=O)c2c1nc(SCCO)n2Cc1ccc(Cl)cc1`: the Potency entry was “inactive”. To `CCOC(=O)C1(C(F)(F)F)N=C(c2ccc(OC)cc2)OC(N(C)C)=N1` (stereo unspecified) belongs “inactive”; to `Cc1ccc(OCCC(=O)Nc2cc3c(cc2Cl)OCCO3)c(C)c1`, “inactive”. In the case of `CCc1cccc(NC(=O)Nc2cn(CC(C)C)c(=O)c3ccccc23)c1`, the Potency result was “inactive”. To `NCCCNC(=S)NCCCN(Cc1ccc(Cl)cc1)c1ccc(Br)cn1` belongs 39.8 µM (active); to `CC(C)Cn1cncc1CNC(=O)c1ccc2nc(-c3ccc(F)cc3)cn2c1`, “inactive”. To `CC(C)NC(=O)NC(=O)Cn1cnc2c1c(=O)n(C)c(=O)n2C` belongs “inactive”; to `COc1ccccc1-c1cc(NCc2cccs2)ncn1`, “inactive”; to `C/C(=N\NC(=O)Cc1ccccc1[N+](=O)[O-])c1cccnc1`, “inactive”.

In the case of `COc1ccc(CCNc2ncnc3c2cnn3-c2ccc(C)cc2)cc1`, the Potency is 28.2 µM (active).

For `CN1CCC(CNC(=O)CCc2c[nH]c3ccccc23)CC1`, the Potency result is “inactive”. Regarding `COc1ccc(-c2noc(C(=O)O)c2[C@@H](C)NS(=O)(=O)c2ccccc2)cc1`, the Potency entry is “inactive”. To `CC[C@@H]1Cc2cc(O)ccc2C2=C1c1ccc(O)cc1C[C@H]2CC` belongs 50.1 µM (active); to `Cc1ccc(C(=O)NC(C)C)c(Cl)c1`, “inactive”; to `C/C(=N\NC(=O)C1CC1)C(C)C`, “inactive”. The result for `CC(=O)C1=C(C)N(Cc2ccc(Cl)cc2)C(=S)NC1c1ccc(F)cc1` (stereo unspecified) reads 44.7 µM (active); that for `CC(C)COC(=O)/C(C#N)=C\c1c[nH]c2ccccc12`, “inactive”; that for `C[C@H](NC(=O)Cc1n[nH]c(=O)c2ccccc12)C(=O)N1CCN(c2ccccc2)CC1`, “inactive”. `Cc1ccc(S(=O)(=O)n2nc(-c3ccc(Cl)cc3)nc2NCc2ccccc2)cc1`: the Potency entry was “inactive”. Turning to `CC1CCCN(CC(=O)Nc2oc3ccccc3c(=O)c2-c2ccccc2)C1` (stereo unspecified), the Potency entry is “inactive”. On to `CC(=O)OC1C2COC(O2)C(OC(C)=O)C1OC(C)=O` (stereo unspecified), for which the Potency entry was “inactive”. Consider `N#Cc1ccccc1S(=O)(=O)N1CCN(C(=O)c2cc(-c3ccccc3)nn2-c2ccccc2)CC1`, for which the Potency entry is “inactive”.

Regarding `CCN(C1CCCCC1)S(=O)(=O)c1ccc(C(=O)Nc2ccc(Cl)c3ncsc23)cc1`, the Potency entry was “inactive”. The result for `N#Cc1cccc(NC(=O)O[C@@H]2CO[C@H]3[C@@H]2OC[C@@H]3Nc2nccc(-c3ccccc3)n2)c1` reads “inactive”; that for `CC(=O)N1CCN(C(=O)Cn2c(-c3ccccc3)cc3ccccc32)CC1`, “inactive”.

`C#CCOC(=O)c1cccc(C(=O)O)c1`: the Potency entry is “inactive”. The result for `COc1ccc(C2Cn3cnc(-c4nc(-c5ccc(OC)cc5OC)no4)c3CO2)cc1` (stereo unspecified) reads “inactive”. The result for `O=C(NCC1CCN(c2cc(-c3ccc(Cl)cc3)[nH]n2)CC1)c1ccc2nc[nH]c2c1` reads “inactive”; that for `O=C(NC1CCc2ccccc21)c1cc(COc2ccc3c(c2)OCO3)[nH]n1` (stereo unspecified), “inactive”; that for `Cc1ccc(N2C(=O)C3N=NN(CC(=O)N4N=C(c5cccc6ccccc56)CC4c4ccccc4)C3C2=O)cc1` (stereo unspecified), “inactive”. To `O=C(COc1ccc(Cl)cc1Cl)NCCCNC(=O)c1cnccn1` belongs “inactive”; to `Cc1ccc(S(=O)(=O)N2CCN(CC(=O)NC(C)c3cccs3)CC2)cc1` (stereo unspecified), 0.708 µM (active); to `O=C(NCCCNC(=O)c1nc2ccccc2c(=O)[nH]1)c1cccnc1`, “inactive”. With `CCN(CC)C(=O)Oc1ccc2c(C)c(-c3ccc(OC)cc3)c(=O)oc2c1`, the Potency result was “inactive”. The result for `CCOc1ccc(C(=O)N(CCN(C)C)CC(=O)OC(C)(C)C)cc1` reads “inactive”; that for `CC(=O)c1ccc(NC(=O)[C@@]2(CC(=O)O)CC(c3ccc(Br)cc3)=NO2)cc1`, 44.7 µM (active). Consider `O=C(c1cccc(F)c1)N1CCC(O)(c2cccnc2)CC1`, for which the Potency entry is “inactive”. Turning to `Nc1ccc(SCCN2C(=O)c3ccccc3C2=O)cc1`, the Potency entry was “inactive”. The result for `C[C@@H](NC(=O)COc1ccccc1)c1c(-c2ccc(F)cc2)noc1C(=O)O` reads “inactive”; that for `CCOc1cc2[nH]c(=S)n(Cc3ccc(C(=O)N4CCN(C)CC4)cc3)c(=O)c2cc1OCC`, “inactive”; that for `Clc1ccc(-c2nc(-c3ccc(Br)o3)no2)cc1`, “inactive”. To `CCCCc1ccc(NC(=O)c2cc3c(s2)CCCC3)cc1` belongs “inactive”; to `CC1CCN(c2nc3ccccc3nc2C(C#N)S(=O)(=O)c2cccc(Cl)c2)CC1` (stereo unspecified), 11.2 µM (active); to `O=C(CCN1C(=O)c2ccccc2S1(=O)=O)Nc1ccc(S(=O)(=O)N2CCCC2)cc1`, “inactive”. Turning to `Cc1cc2oc(C(=O)Nc3ccc(S(=O)(=O)N4CCCC(C)C4)cc3)cc(=O)c2cc1C` (stereo unspecified), the Potency entry was “inactive”. For `CCCCCn1c(=O)[nH]c2cc(C(=O)NCCN(C)CCCC)ccc2c1=O`, the Potency result was “inactive”. To `Cn1nnnc1SCCNCc1ccc(Cl)c(Cl)c1` belongs “inactive”; to `CCNC(=O)CN(c1ccc(C)cc1)S(=O)(=O)c1ccc(SC)cc1`, “inactive”; to `CC(C)CC(N=C1NC(C)(C)Cc2ccccc21)C(=O)O` (stereo unspecified), “inactive”. To `CN(CCCNC1CCC2(CCNCC2)CC1)c1ccccc1` belongs 10 µM (active); to `CCN(CC)CCC(=O)Nc1c(C(=O)OC)[nH]c2ccccc12`, “inactive”. In the case of `CCOc1ccccc1OCCN`, the Potency entry is “inactive”. As to `Cc1nc(C)c(-c2csc(NCCc3ccccc3)n2)s1`, the Potency is 5.01 µM (active). Regarding `CC(C)c1ccc(Nc2nnc(SCC(=O)c3nnc(-c4ccccc4)o3)s2)cc1`, the Potency was 39.8 µM (active). As for `Cc1nnc(SCC(=O)NNC(=O)c2ccc(Cl)cc2)n1CC1CCCO1` (stereo unspecified), the Potency entry was “inactive”. On to `COc1ccc(Nc2nc(-c3cccc(OC)c3OC)no2)cc1`, for which the Potency entry was “inactive”. The result for `COc1nc(NCc2ccc(Cl)cc2)nc(OC)n1` reads “inactive”; that for `O=C(OCc1nc2ccccc2o1)c1ccc2ccccc2c1`, “inactive”; that for `O=C(O/N=C1\CCCc2oc3c(c21)CCCC3)c1ccc(Cl)c(Cl)c1`, “inactive”. To `CN(C)c1ncnc2sc3c(c12)CCN(Cc1ccccc1)C3` belongs “inactive”; to `COc1ccccc1N1CCN(C(=O)C2CCN(S(=O)(=O)c3c(C)noc3/C=C/c3ccc(C)cc3)CC2)CC1`, “inactive”. To `CCc1nc2ccc(C(=O)NCc3ccc(OC)cc3)cn2c1N(CC)Cc1cccc(Br)c1` belongs “inactive”; to `O=C(c1n[nH]c2c1CCCC2)N1CCC2(CC1)NC(=O)N(c1ccc(F)cc1)N2`, 1.41 µM (active); to `CO[C@H]1C(=O)N(C(C)C)[C@H]1C1CCN(C(=O)Nc2ccc(C)c(C)c2)CC1`, “inactive”. For the compound `CCCCc1nc2sc(C(=O)OCC)c(N)c2c2c1COC(C)(C)C2`, the Potency result is “inactive”. The result for `Cc1ccc(Cl)c(OC(C)C(=O)NN)c1` (stereo unspecified) reads “inactive”. The result for `CCCc1nc(-c2ccccc2O)n(-c2ccccc2)n1` reads “inactive”; that for `COc1cc(CNCCSc2nnnn2C)ccc1OCc1c(F)cccc1Cl`, “inactive”; that for `Cc1cc(CN2CCN(Cc3nc(C(C)(C)C)no3)CC2)no1`, “inactive”. The result for `O=C1C=C(c2cccc(Cl)c2O)C[C@@H](c2ccc(F)cc2)C1` reads “inactive”; that for `Fc1ccccc1COc1ccc(-c2nnco2)cc1`, “inactive”; that for `Cn1c(-c2sccc2OCc2cccc(C(F)(F)F)c2)n[nH]c1=S`, 28.2 µM (active).

On to `Cc1cccc(-n2nc(-c3c(C)nc4scc(CC(=O)NCCC(C)C)n4c3=O)cc2C)c1C`, for which the Potency result is “inactive”. In the case of `COC(=O)c1c(CN2CCC(C(N)=O)CC2)nc2ccccc2c1C`, the Potency entry was “inactive”.

For `O=C(CN1CCN(S(=O)(=O)c2cc(Cl)ccc2Cl)CC1)c1ccc(O)c(O)c1`, the Potency is 1.41 µM (active).

On to `O=C(CCC1CCN(S(=O)(=O)c2ccccc2)CC1)NCCc1ccccc1`, for which the Potency result is “inactive”. The result for `O=C(Nc1ccccc1NS(=O)(=O)c1cccs1)c1ccc([N+](=O)[O-])cc1` reads “inactive”; that for `COC(=O)c1ccc2nc(-c3ccc(Cl)cc3)c(Cc3cccc(F)c3)n2c1`, 44.7 µM (active). To `C=CCn1c(N2CCC(C(N)=O)CC2)nc2c1c(=O)[nH]c(=O)n2C` belongs “inactive”; to `CCN1C(=O)N/C(=C/c2cn(CC(=O)Nc3ccc(F)cc3)c3ccccc23)C1=O`, “inactive”; to `O=C(COC(=O)c1cnccn1)Nc1cccc2ccccc12`, “inactive”. Take `CCCCN1C(SCC(=O)N2CCCC2)=NS(=O)(=O)c2ccccc21`: the Potency entry was “inactive”. The result for `Cc1ccc(/C=C/C(=O)/C=C/c2ccc(C)cc2)cc1` reads “inactive”.

`CC1=C[C@@H](CNCC(C)C)[C@H](C(C)C)C[C@H]1Cc1nc2c(C)cccc2[nH]1`: the Potency result was “inactive”. To `CCc1ccc(Nc2n[n+](-c3ccccc3)c(-c3cccc(Cl)c3Cl)s2)cc1` belongs 39.8 µM (active).

For `C/C(=N\NC(=S)NC1CCCCC1)c1ccc(C)o1`, the Potency was 5.01 µM (active). As to `CC1=C[C@@H](CN(C)CCc2ccccn2)[C@H](C(C)C)C[C@H]1Cc1nnc(-c2ccccc2F)o1`, the Potency entry is “inactive”. To `CC(=O)NC1(C)CCN(Cc2cnc(-c3ccc4c(ccn4C)c3)s2)CC1` belongs 39.8 µM (active). To `CC(NS(=O)(=O)c1ccc(F)cc1Cl)C(=O)N1CCCC1` (stereo unspecified) belongs “inactive”; to `Cc1cnc(C)n1CCN`, “inactive”. As for `O=C1c2c(nc(COc3ccccc3)n2Cc2ccccc2)NCCN1Cc1cccc(Cl)c1`, the Potency result was “inactive”. For the compound `N#Cc1ccccc1Sc1ccccc1C(=O)NC1CCCCC1`, the Potency result was “inactive”. To `COc1ccccc1NC(=O)C(=O)NCc1ccccc1` belongs “inactive”; to `O=C(CSc1ncnc2sc3c(c12)CCCC3)Nc1ccc(F)cc1`, “inactive”; to `OC(CNCCc1ccc(Cl)cc1Cl)COc1ccccc1` (stereo unspecified), 12.6 µM (active).

Consider `Oc1ccc(O)c([S+]2CCCC(C3CCCCC3)C2)c1` (stereo unspecified), for which the Potency is 17.8 µM (active). The result for `COc1cc(Nc2nc3ccccc3nc2NS(=O)(=O)c2ccc(C)cc2)cc(OC)c1` reads “inactive”; that for `OCCCNC(=S)Nc1ccccc1F`, “inactive”.
